In all, about 2,500 compounds went through this assay and about 480 (19%) were called active.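 Rule for the calls: active = mean inhibition above about 25% (limit read from the data); inactive = the rest.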 A selection follows.
test: inhibitors of Wnt3a-driven luciferase in Wnt-LIGHT cells – cell-based, luminescence, single concentration, counter-screen for Gli-SUFU antagonist project, confirmation (AID 651995); conditions: Wnt3a-driven luciferase reporter, at 6.25 µM, hits give high values

SMILES	inhibition
Cc1ccc(NC(=O)CN(C)CC(=O)Nc2cccc(F)c2)cc1[N+](=O)[O-]	36.3% (active)
C/C(=N\Nc1ccc(Cl)nn1)c1ccccc1O	-26.7% (inactive)
Cc1cccc2nc(CSc3nc4[nH]ncc4c(=O)n3-c3cccc(Cl)c3)cc(=O)n12	33.2% (active)
CC(=O)/C(=N\Nc1ccc(Cl)cc1Cl)Sc1cccc2cccnc12	-140% (inactive)
CCc1ccc(C2C(C#N)=C(N)N(N3CCOCC3)C3=C2C(=O)CC(C)(C)C3)s1 (stereo not drawn)	-28.8% (inactive)
Cc1ccc(O)c(NC(=O)COc2cc(C)ccc2C)c1	-3.69% (inactive)
Cc1ccc(S(=O)(=O)NC(C)C(=O)Nc2ccccc2C(=O)N2CCCC2)cc1 (stereo not drawn)	-22.3% (inactive)
O=C(C[C@H]1C/C=C\C[C@@H](NC(=O)OCC2c3ccccc3-c3ccccc32)C(=O)O[C@@H](c2ccccc2)CNC1=O)N[C@H](CO)Cc1ccccc1	-44.6% (inactive)
CCOc1cccc(/C=N/NC(=S)NCCN2CCOCC2)c1O	-21.9% (inactive)
Cc1ccc(-c2nc3c(cnn3-c3ccccc3)c(=O)o2)cc1	4.18% (inactive)
NS(=O)(=O)c1ccc(CCNC(=O)CCCn2c(SCC(=O)N3CCCC3)nc3ccsc3c2=O)cc1	-9.95% (inactive)
O=C(Nc1nc2ccc([N+](=O)[O-])cc2s1)c1ccc(S(=O)(=O)N2CCCc3ccccc32)cc1	65.8% (active)
C/C(=N\NC(=O)Cc1ccc(Cl)cc1)c1ccccn1	48.9% (active)
C=CCn1c(SCC(=O)CC(=O)OCC)nc2cc(C(=O)N3CCC(C(N)=O)CC3)ccc2c1=O	-31.2% (inactive)
CCC(Cc1ccccc1)NC(=O)C1CCCCC1 (stereo not drawn)	-4.89% (inactive)
CN1C(CC(=O)Nc2ccc(Br)cc2)c2ccccc2CC1(C)C (stereo not drawn)	-37.9% (inactive)
Cc1ccc(S(=O)(=O)N(Cc2cc3ccccc3[nH]c2=O)CC2CCCO2)cc1 (stereo not drawn)	1.8% (inactive)
Cc1cccc(NS(=O)(=O)c2ccc(-c3cnc(C4CC4)o3)cc2)c1	-40.9% (inactive)
CCN(CC)CCNC(=O)c1ccc(NC(=O)c2cc(-c3ccncc3)nc3ccccc23)cc1	-2.49% (inactive)
O=C(c1cc(Cl)cc(Cl)c1)N1CCC(=O)N(C(COCc2ccccc2)Cc2ccccc2)CC1 (stereo not drawn)	-8.85% (inactive)
CN(NC(=O)c1ccccc1F)c1nc(C(F)(F)F)nc2ccccc12	-20% (inactive)
CCCc1nc(N)nc2c1C(=O)CC(C)(C)C2	9.89% (inactive)
COc1cc(C(=O)OC(C)C(=O)NCC2CCCCC2)cc(NC(=O)c2ccco2)c1OC (stereo not drawn)	-76.6% (inactive)
O=C(Cn1cc(C(=O)C2CC2)c2ccccc21)Nc1ccccc1Cl	26.6% (active)
CC(C)OCC(O)CN1CCN(C(c2ccccc2)c2ccccc2)CC1 (stereo not drawn)	-21.2% (inactive)
Cc1nonc1C1CCCN1C(=O)c1cc(COc2cccc(C(F)(F)F)c2)on1 (stereo not drawn)	-42% (inactive)

SMILES	inhibition
CCOc1ccc(-n2c(O)c(/C=N/Nc3nc(C)cc(C)n3)c3ccccc3c2=O)cc1	16.1% (inactive)
CCNC(=S)N(CCN(CC)CC)Cc1cc2cc3c(cc2[nH]c1=O)OCO3	-0.1% (inactive)
CC(=O)c1c(C)[nH]c(C(=O)OCC(=O)Nc2sc3c(c2C#N)CCCC3)c1C	-44.3% (inactive)
Cc1cc(C(=O)CSc2nc(N)cc(=O)[nH]2)c(C)n1-c1cccc(F)c1	-15.5% (inactive)
COc1cccc2cc(C(N)=O)/c(=N\NC(=O)c3ccccc3)oc12	-3.11% (inactive)
CCCOc1ccc(Cc2c(Cl)nc(SC)nc2NC)cc1	26.9% (active)
CCC1CCCCN1CCCNC(=O)Cn1nc(-c2ccccc2)ccc1=O (stereo not drawn)	12.7% (inactive)
CSc1ncccc1C(=O)Nc1nc2ccc(F)cc2s1	81.3% (active)
COc1ccccc1C1C2=C(COC2=O)Nc2cc3c(cc21)OCO3 (stereo not drawn)	-30.9% (inactive)
O=C(O)c1ccc(N/N=C/c2ccc3ncccc3c2)cc1	95% (active)
O=C(NCCOCc1ccc(Cl)cc1)c1ncn[nH]1	33.3% (active)
COC(=O)Cc1[nH]n(-c2nc3ccccc3s2)c(=O)c1C(C)=Nc1ccc(OC)cc1	104% (active)
COc1ccc(Cc2nnc(N/N=C/c3ccccc3O)[nH]c2=O)cc1OC	59.9% (active)
Cc1ccc(Nc2nc(N3CCOCC3)nc(N3CCOCC3)n2)cc1Cl	-104% (inactive)
CC1CC2=C(CC1/C=N/NC(N)=S)C(C)(C)CCC2 (stereo not drawn)	21.2% (inactive)
O=c1c2ccccc2nc2n1C(CSCc1cccc(C(F)(F)F)c1)CS2 (stereo not drawn)	24.2% (inactive)
COc1ccccc1/C=C/CN1CCC(CO)(Cc2ccccc2)CC1	3.26% (inactive)
CNc1nnc(-c2ccco2)s1	-3.08% (inactive)
COc1ccc(/C=N/N=C2/C(=O)Nc3ccccc32)cc1O	-23.9% (inactive)
CC(=O)OCCC(C)C	-9.39% (inactive)
O=C1C=C(c2ccnc3cc(Cl)ccc23)C[C@@H](c2ccc3c(c2)OCO3)C1	27.6% (active)
CCCCC(=O)NC(c1ccc(OC)c(OC)c1)c1ccc2cccnc2c1O (stereo not drawn)	53.4% (active)
c1ccc(-n2nnnc2N2CCOCC2)cc1	-14.5% (inactive)
COc1ccc(C(=O)NCc2nnc(SCCOc3ccccc3)n2C)cc1	-33.1% (inactive)
O=C(Nc1cc2c3c(c1)C1CCCC1CN3CC1CCCC21)c1ccc([N+](=O)[O-])cc1 (stereo not drawn)	-20.4% (inactive)
CN(C)CCSc1nc(N)c2c3c(sc2n1)COC(C)(C)C3	-37.2% (inactive)

SMILES	inhibition
Cc1cc2[nH]ncc2cc1NC(=S)NC(=O)c1ccccc1	-34.9% (inactive)
COc1ccc(C(=O)NC2CCCc3c2cnn3-c2cccc(C)c2C)c(OC)n1 (stereo not drawn)	24.6% (inactive)
O=C(O)CCCn1cc(NC(=O)COc2cccc(Cl)c2)cn1	6.24% (inactive)
CCOc1ccc(-n2c(O)c(/C=N/c3ccnn3Cc3ccncc3)c3ccccc3c2=O)cc1	-8.8% (inactive)
O=C(CN1C(=O)c2ccccc2S1(=O)=O)N1CCc2ccccc21	72.4% (active)
CC(C)Oc1ccc(CN2CCC(n3nccc3NC(=O)c3cccnc3)CC2)cc1	-35.7% (inactive)
CC(C)Oc1ccc(/C=N/NC(=O)c2nnn(-c3nonc3N)c2CN(C)C2CCCCC2)cc1	-59.5% (inactive)
CC(C)C(=O)Nc1nnc(SCC(=O)N2C(C)CCCC2C)s1 (stereo not drawn)	-26.6% (inactive)
Cc1cc(NC(=O)c2cccc(N3C(=O)CCC3=O)c2)no1	66% (active)
Cc1ccc(C(=O)C[n+]2cc(-c3ccccc3)n3c2CCCCC3)cc1	-0.91% (inactive)
Cc1ccccc1C(=O)NC(=S)Nc1ccc(N2CCN(C(=O)c3ccccc3)CC2)cc1	41.2% (active)
CC[n+]1c(C)n(-c2ccccc2)c2ccc(NC(C)=O)cc21	43.4% (active)
CCN(CCO)C(=S)Nc1cc(C(=O)OC)ccc1C(=O)OC	-4.1% (inactive)
CCN(CC)S(=O)(=O)c1ccc(Cl)c(C(=O)NC(C)C(c2cccs2)N2CCCC2)c1 (stereo not drawn)	-35.1% (inactive)
C=CCOc1nc2c(c(=O)n(C)c(=O)n2C)n1Cc1ccc(Cl)cc1Cl	-18% (inactive)
COc1ccc2c(C)cc3nnnn3c2c1	-7.11% (inactive)
COC(=O)c1ccccc1NC(=O)C1(S(=O)(=O)c2ccc(Cl)cc2)CC1	-1.78% (inactive)
COc1ccc(OC)c(/C=N/NC(=O)c2ccc[n+](CC(=O)c3ccccc3)c2)c1	2.64% (inactive)
CCn1c(SCc2ccccc2)nc2cc(OC)c(OC)cc2c1=O	-22.5% (inactive)
O=C(Nc1ccnn1C1CCN(C/C=C/c2ccc(F)cc2)CC1)C1CCCC1	-63.4% (inactive)
CCc1c(C)nc2cc(C)[nH]n2c1=O	-9.69% (inactive)
CC(C)(C)c1ccc(Oc2ccc(N)cc2)cc1	106% (active)
Cc1cc(C)c(SCCc2ccncc2)c(C)c1	32% (active)
CNc1ccc(SC#N)cc1	-9.54% (inactive)
COc1cc(C(=O)OC2CCOC2=O)c([N+](=O)[O-])cc1OC (stereo not drawn)	1.38% (inactive)
NC(N)=Nc1nc(-c2ccccc2)c2cc(Cl)ccc2n1	-5.22% (inactive)

From PubChem BioAssay AID651995 (Sanford-Burnham Center for Chemical Genomics, 2013)
